From PubChem
The list is not random: actives were taken first. Their share in the collection is about 7.3%.
HCMV antiviral: qHTS Assay for inhibitors of the human cytomegalovirus (HCMV); activity change, negative = inhibition, % at 57.5 µM; 4.5% of 410,000 active; HFF cells, HCMV-luciferase reporter, 72 h; stronger effect = lower value; in the data active means activity change below about -60%; inconclusive means no clear call, values can overlap the other calls; inactive means above about -39%
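Cell-based, HFFs, 1000 cells/well, 16 h 37C; cpds in DMSO + HCMV-luc, MOI 1 PFU/cell; 72 h 37C; OneGlo luminescence after 5 min RT; norm. to buffer vs Salinomycin 10uM.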
HCV inhibitor: qHTS Assay for Inhibitors of Hepatitis C Virus (HCV) | Potency, µM (doses to about 41.8 µM), actives largely listed as inhibitors | Huh7.5.1 HCVcc-Cre infection, luciferase reporter, 44 h | AID 651820, 2012 | 3.4% of 340,000 active; active means well fitted inhibition curve with a large enough effect; inconclusive means small, poorly fitted or top-dose-only effect, or another doubt; inactive means no such curve, though single readings can be large or run the other way
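After 44 h co-culture of compound, cells and HCVcc-Cre (~0.5 moi), substrate is added for 15 min at room temperature and luciferase measured over 15 sec. Cells were seeded at 1,000/well and pre-cultured 4 h.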
VACV Venus inh: qHTS for Stage-Specific Inhibitors of Vaccinia Orthopoxvirus: Venus Reporter Primary qHTS | 0.46% of 330,000 active | Vaccinia virus Venus reporter expression, fluorescence | Potency, µM (top dose mostly 36.5 µM), most hits filed as inhibitors; calls by dose curve; tested in A549 cells; further: nearly all actives have a fitted effect of over 30% in size
FMDV inh: High Throughput Screening for Foot and Mouth Disease Virus Antivirals. FMDV antiviral cell-based qHTS. Potency, µM (top dose mostly 57.9 µM), actives largely listed as inhibitors. 1.2% of 410,000 active. AID 1159524, 2015; calls by dose curve; tested in HEK293T cells; further: read-out not given here; nearly all actives have a fitted effect of over 45% in size
VACV mCherry inh: qHTS for Stage-Specific Inhibitors of Vaccinia Orthopoxvirus: mCherry Reporter Primary qHTS; Vaccinia virus mCherry reporter infection, fluorescence; Potency, µM (titrated, usually from 36.5 µM), actives largely listed as inhibitors; 0.63% of 310,000 active; AID 720579, 2013; calls by dose curve; tested in A549 cells; further: nearly all actives have a fitted effect of over 35% in size
Of the large screens only hits and unclear results are named; the others gave an inactive call; ! = not active in a repeat.

O=c1[nH]c(=O)n([C@H]2C[C@@H](O)[C@@H](CO)O2)cc1F	VACV Venus inh 14.1µM, VACV mCherry inh 3.55µM (no result: HCMV antiviral, HCV inhibitor, FMDV inh)
CCOC(=O)c1cnc2c(ccc3ccccc32)c1NCCN(C)C	none (no result: VACV Venus inh, VACV mCherry inh)
O=C(Nc1ccc(-c2nc3cccnc3s2)cc1)c1ccco1	HCV inhibitor inconclusive, VACV Venus inh inconclusive
COc1ccc(S(=O)(=O)Nc2ccc(Cc3ccncc3)cc2)cc1C	none (no result: HCMV antiviral, VACV Venus inh, VACV mCherry inh)
COc1ccc(CCNC(=O)CSc2n[nH]c(-c3ccccc3Cl)n2)cc1OC	none (no result: HCV inhibitor)
Cc1noc(C)c1C(=O)N1CCC2(CC1)CN(c1ccccn1)C2	none (no result: HCMV antiviral, HCV inhibitor, VACV Venus inh, VACV mCherry inh)
Cc1cccnc1NC(=S)Nc1ncccc1C	none
O=C(CSc1nc(=O)n(CCN2CCOCC2)c2c1CCC2)Nc1ccc(Cl)c(Cl)c1	FMDV inh inconclusive (no result: HCV inhibitor)
CN1CCN(S(=O)(=O)c2cnc(Cl)c(Br)c2)CC1	HCV inhibitor inconclusive, VACV Venus inh inconclusive, VACV mCherry inh 13µM
COc1ccc(Br)c(Cn2c(C)c(C(=O)N(C)Cc3ccc(F)cc3)sc2=O)c1	HCMV antiviral -85, FMDV inh inconclusive (no result: HCV inhibitor)
COc1cc(NC(=O)c2c3c(nc4ccccc24)CCC3)cc(OC)c1	HCMV antiviral -102 (no result: VACV Venus inh, VACV mCherry inh)
O=[N+]([O-])c1c(Nc2ccccn2)cc(Cl)c2nonc12	HCMV antiviral -105, HCV inhibitor inconclusive, FMDV inh 13µM
COc1ccc(-n2c(O)c(/C=C3\C=Nc4ccc(Br)cc43)c(=O)[nH]c2=O)c(OC)c1	FMDV inh 25.1µM
COCc1c(Br)c(C)nc2sc3c(=O)n(-c4cccc(Br)c4)nnc3c12	none (no result: HCV inhibitor)
Cc1ccc(-c2csc3nc(SCC(=O)N(C)C)n(Cc4ccccc4)c(=O)c23)cc1	HCV inhibitor 31.6µM, VACV Venus inh inconclusive
Cc1oc(-c2ccccc2NC(=O)C2CCCO2)nc1CNC(=O)c1[nH]c2c(C)ccc(C)c2c1C (centres undefined)	none (no result: HCMV antiviral, HCV inhibitor)
COc1ccc(NC(=O)c2cc(C3CC3)nc3c2cnn3C(C)C)cc1OC	HCMV antiviral inconclusive, HCV inhibitor 10µM (no result: VACV Venus inh, VACV mCherry inh)
CCCn1c2c(c(O)c(C(=O)Nc3ccc(OC)cc3)c1=O)CCCC2	HCV inhibitor 11µM (no result: VACV mCherry inh)
Cc1ccc(NC(=O)c2ccc3c(c2)OCCO3)cc1C	HCV inhibitor inconclusive, FMDV inh 12.6µM
CCc1ccc(NC(=S)NCc2cccnc2)cc1	none
CCCNC(=O)C1(C)CCN(Cc2csc3ccccc23)C1 (centres undefined)	none (no result: HCV inhibitor)
Fc1ccc(NC(=S)NCCc2ccccc2)c(F)c1F	HCMV antiviral -74.3, HCV inhibitor inconclusive (no result: FMDV inh)
C[C@@H]1CNC(=O)c2c(C(=O)Nc3ccc(CNC(=O)OC(C)(C)C)cc3)ncn21	HCMV antiviral -65.5, VACV Venus inh inconclusive, FMDV inh inconclusive, VACV mCherry inh inconclusive (no result: HCV inhibitor)
O=C(Nc1ccccc1N1CCOCC1)c1ccc([N+](=O)[O-])cc1	HCMV antiviral -101.3 (no result: VACV Venus inh, VACV mCherry inh)
CC(=O)Nc1ccc(NC(=O)COC(=O)c2c(C)nn(-c3ccccc3)c2C)cc1	HCV inhibitor inconclusive
CCOC(=O)c1cnc(-n2nc(C)cc2C)nc1NC1CCCCC1	HCMV antiviral -86.5, HCV inhibitor 5.62µM, VACV Venus inh inconclusive, FMDV inh 10µM, VACV mCherry inh inconclusive
OC(c1ccc(F)cc1)c1nc(-c2ccc(Cl)cc2)cs1 (centres undefined)	HCMV antiviral -66.1, VACV Venus inh inconclusive (no result: HCV inhibitor)
COc1ccc(NC(=S)Nc2ccccc2)c(OC)c1	none (no result: VACV Venus inh, VACV mCherry inh)
Cc1cccc(NC(=O)N2CCN(C(=O)c3nsc4ccccc34)CC2)c1C	HCMV antiviral active (no result: HCV inhibitor)
CC1(C(=O)NS(=O)(=O)C2CC2)CCN(C(=O)COc2ccc(Cl)cc2Cl)C1 (centres undefined)	none (no result: HCV inhibitor)
Cc1ccc(C(c2nnnn2CC2CCCO2)N2CCN(c3cccc(C)c3C)CC2)cc1 (centres undefined)	HCV inhibitor 11µM!, VACV Venus inh inconclusive (no result: VACV mCherry inh)
COc1nc(-c2ccccc2)ccc1-c1noc(-c2cccnc2)n1	HCMV antiviral -104 (no result: VACV Venus inh, VACV mCherry inh)
Cc1ccc(Nc2nc(Nc3ccc(C)c(C)c3)nc(N3CCOCC3)n2)cc1C	none (no result: HCV inhibitor)
O=C(c1cnc(Cc2c[nH]c3ccccc23)c(I)c1)N1CCOCC1	none (no result: HCV inhibitor, VACV Venus inh, FMDV inh, VACV mCherry inh)
Cc1nn2c(N3CCN(C(=O)c4ccco4)CC3)cc(C(C)(C)C)nc2c1-c1ccccc1	HCMV antiviral -64, VACV Venus inh 10µM, FMDV inh 14µM (no result: VACV mCherry inh)
CC1(C(=O)NS(=O)(=O)Cc2ccccc2)CCN1C(=O)Cc1ccccc1Cl (centres undefined)	HCMV antiviral -62 (no result: HCV inhibitor)
CCOC(=O)c1ccc(Nc2cc(C)nc(C)c2C(=O)OCC)cc1	none
COc1ccc(C(=O)NCCc2csc(-c3ccc(Cl)cc3)n2)c(OC)c1	FMDV inh inconclusive (no result: HCV inhibitor)
CCc1ccc(-c2cc(C)no2)cc1S(=O)(=O)N1CCN(C(=O)c2ccco2)CC1	HCV inhibitor inconclusive, VACV Venus inh inconclusive
CCC1=Nc2cc(C(=O)NCc3ccccc3Cl)ccc2Sc2ccc(C)cc21	VACV mCherry inh inconclusive (no result: HCV inhibitor)
O=C(O)c1c2c(nc3ccccc13)CCCC2	none (no result: HCMV antiviral, HCV inhibitor, FMDV inh)
COc1cc(OC)c(OC)cc1CNC(=O)c1cccc(S(=O)(=O)N2CCc3ccccc3C2)c1	HCMV antiviral inconclusive, HCV inhibitor 1.78µM, FMDV inh 11.2µM
C#CCN1c2ccccc2Sc2cccnc21	HCV inhibitor inconclusive
COc1cc(SC#N)ccc1N=Cc1c(C)[nH]n(-c2ccc(C)c(C)c2)c1=O	HCMV antiviral -65.0, HCV inhibitor inconclusive, FMDV inh 12.6µM
CCCNc1nc(=S)n(-c2ccccc2)c(C)c1C(C)=O	HCMV antiviral inconclusive
S=C(NCCSCc1ccc(Cl)cc1)Nc1ccccc1	HCMV antiviral -68.0
COc1cccc(CNC(=O)c2cc(=O)[nH]c3ccc(S(=O)(=O)N4CCOCC4)cc23)c1	HCV inhibitor inconclusive (no result: VACV Venus inh, VACV mCherry inh)
Cc1nn(C)cc1C1C(C#N)=C(N)N(c2ccc(F)c([N+](=O)[O-])c2)C2=C1C(=O)CCC2 (centres undefined)	VACV Venus inh inconclusive, VACV mCherry inh 10µM
COc1ccc(/C=C/C(=O)c2cc(F)ccc2OC(=O)c2ccccc2OC)cc1OC	HCMV antiviral -97.4, HCV inhibitor inconclusive, VACV Venus inh inconclusive, FMDV inh 8.91µM, VACV mCherry inh inconclusive
O=C1/C(=C\c2cccnc2)CCc2ccccc21	HCMV antiviral inconclusive (no result: VACV mCherry inh)
OCCCNC(=S)Nc1ccc(Oc2ccccc2)cc1	HCMV antiviral inconclusive
CC(C)(C)OC(=O)N[C@H]1C=C[C@@H](CC(=O)OCC(F)(F)F)C1	none (no result: HCV inhibitor, VACV Venus inh, FMDV inh, VACV mCherry inh)
O=C(Nc1ccccc1N1CCOCC1)c1ccccc1[N+](=O)[O-]	none (no result: VACV Venus inh, VACV mCherry inh)
Cc1[nH]c(N=Nc2ccccc2)nc1N=Nc1ccccc1	HCV inhibitor 13µM, VACV mCherry inh inconclusive
